Many of the other results were omitted from the sample, so hits are more common in it than they were.
HIV RNase H inh-1 = HIV-1 RT RNase H inhibitors, primary screen, biochemical, fluorescence; Gag-Pol polyprotein (Human immunodeficiency virus type 1 group M subtype B (isolate …; RT-RNase H RNA/DNA duplex cleavage; inhibition, % at 10 µM; 65,000 tested, 1.9% active; in the data active = inhibition above about 50%
RmlCD inh mix = RmlC and RmlD coupled enzyme inhibitors, primary screen, biochemical, 384-well, compound mixtures, retest | 110,000 tested, 0.39% active | AID 1532, 2009 | inhibition, % at 5.5 µM | RmlC/RmlD coupled enzyme inhibition, 384-well mixture HTS; in the data active = inhibition above about 30%, passing the limit was not always enough; inconclusive = no clear call, values can overlap the other calls
HIV RNase H inh-2 = HIV-1 RT RNase H inhibitors, retest, confirmation, biochemical; 1,000 tested, 39% active; Recombinant RT RNase H, fluorescent RNA/DNA duplex cleavage; inhibition, % at 10 µM; shares compounds with HIV RNase H inh-1; in the data active = inhibition above about 48%; inconclusive = no clear call, values can overlap the other calls
Active calls of the source: *; ? = inconclusive; nt = not tested or not shown.

SMILES | HIV RNase H inh-1 | RmlCD inh mix | HIV RNase H inh-2
O=c1[nH]c(=O)n(Cc2ccco2)c2c1C(C(F)(F)F)(C(F)(F)F)N=C(CCC1CCCCC1)N2 | nt | 8 | nt
OCCN1CCN(C(c2cccs2)c2ccc3cccnc3c2O)CC1 (stereo not drawn) | 72* | -9 | 9
CC(=O)N(Cc1cc(=O)[nH]c2ccccc12)c1cccc(C)c1 | 82* | 7 | 67*
CCOC(=O)c1[nH]c2ccc(OC)cc2c1NC(=O)CN1CCC2(CC1)OCCO2 | 74* | 34 | 33
CSc1nc(NCCOCCO)c2sc3nc(-c4ccco4)c4c(c3c2n1)CCC4 | 70* | 19 | 42
CC1CN(C(=O)c2cccs2)CCN1C(=O)c1cccs1 (stereo not drawn) | -6 | 5 | nt
CCCC(C(=O)NCc1ccco1)N(C(=O)CNS(=O)(=O)c1ccccc1)c1ccccc1OC (stereo not drawn) | 6 | 3 | nt
COc1ccc(NC(=O)c2cc(C)on2)cc1OC | 1 | -9 | nt
O=C(Nc1nnc(-c2ccc3c(c2)CCCC3)o1)c1ccccc1 | nt | -12 | nt
CCCCSc1nc2c(cc1C#N)CCC2 | -33 | -10 | nt
COc1ccc(Cc2nc(-c3ccc(-n4cccc4)cc3)no2)cc1OC | -53 | -7 | nt
CCN(CC)c1ccc(/C=N/N2CCOCC2)cc1 | nt | 0 | nt
CCCn1c(SCC(=O)N2CCN(S(=O)(=O)c3ccc(Cl)cc3)CC2)n[nH]c1=O | -16 | -13 | nt
COc1ccccc1N(O)C1CC(=O)N(c2ccc(Br)cc2)C1=O (stereo not drawn) | 68* | -13 | 25
CCCCCC#CCC#CCC#CCC#CCCCC(=O)O | 97* | ? | 66*
COc1ccc(/C=C/C(=O)Nc2sc3c(c2C(=O)NCc2cccnc2)CCCC3)cc1 | nt | -13 | nt
O=C(c1ccc2nc(-c3ccco3)c(-c3ccco3)nc2c1)N1CCC2(CC1)OCCO2 | 75* | nt | 33
CC(C(=O)Nc1ccccn1)N1C(=O)C2C3C=CC(C3)C2C1=O (stereo not drawn) | 74* | 1 | 18
COc1ccc(-c2nnn(CC(=O)NCCc3c[nH]c4ccccc34)n2)cc1OC | nt | -9 | nt
O=C(Nc1nc(-c2ccco2)c(-c2ccco2)s1)C1CC(=O)N(c2ccc3c(c2)OCCO3)C1 (stereo not drawn) | 74* | -5 | 0
COCc1nc2ccccc2n1CCOc1ccccc1OC | 80* | -23 | 45
COc1ccc(-n2ncc3c(N4CCN(c5cccc(C)c5C)CC4)ncnc32)cc1 | 84* | nt | nt
Cc1ccc(-c2nnn(CC(=O)NCc3ccccc3)n2)c(-n2cnnn2)c1 | -4 | 6 | nt
CCCCNc1c(C(=O)OCC)c(C)nc2c1cnn2CC | nt | 28 | nt
COC(=O)c1ccc(CSc2nc3scc(-c4cccs4)c3c(=O)[nH]2)o1 | 24 | -29 | nt
SMILES | HIV RNase H inh-1 | RmlCD inh mix | HIV RNase H inh-2
CCO[C@@H]1OC(C(=O)NCc2nc3ccccc3[nH]2)=C[C@H](c2coc3ccccc3c2=O)[C@H]1CCCO | nt | -48 | nt
Cc1oc(C(C)(C)C)cc1C(=O)N1CCCC1C(=O)O (stereo not drawn) | nt | 0 | nt
CCn1c(SCC(=O)NC(C)(C)C)nnc1-c1ccccn1 | nt | -16 | nt
COc1ccc(CC(=O)Nc2cc(C)c3c(=O)oc4ccccc4c3n2)cc1 | 8 | 7 | nt
Cc1cccc(NC(=O)Cn2c(C)c(C#N)c3ccccc32)c1C | 72* | 9 | 63*
CCOC(=O)c1c(N)sn(-c2ccccc2C)c1=S | 92* | 10 | 71*
COc1c2c(nc3occc13)C(CCC(C)(C)O)(OC)C(O)CC2 (stereo not drawn) | -38 | 26 | nt
CN(C)CCCNC(CC(=O)Nc1ccc(Cl)cc1)C(=O)O (stereo not drawn) | -6 | nt | nt
O=C1CC(N2CCN(C/C=C/c3ccccc3)CC2)C(=O)N1Cc1cccs1 (stereo not drawn) | 5 | -8 | nt
Cc1cc(NC(=O)CSc2nc(C(C)C)nc3sc4c(c23)CCCC4)no1 | 70* | 40 | 29
COc1cccc2c1OC1(C)CC2/C(=C(\C)O)C(=O)N1 (stereo not drawn) | 0 | -2 | nt
COc1ccc(C(=O)NC2(C(F)(F)F)C(=O)Nc3c2c(=O)[nH]c(=O)n3CCc2ccc(OC)c(OC)c2)cc1 (stereo not drawn) | nt | -172 | nt
O=c1c2ccccc2sn1-c1ccc(S(=O)(=O)N2CCCC2)cc1 | 79* | 34 | 27
CC1CCN(C2=NC(=O)/C(=C/c3cn(-c4ccccc4)nc3-c3cccc(S(=O)(=O)N(C)C)c3)S2)CC1 | nt | -8 | nt
Cc1ccc(-n2c(N)c(C(=O)NCc3ccco3)sc2=S)cc1 | nt | -17 | nt
O=C(OCC(=O)N1CCCC1)c1cccs1 | -6 | -8 | nt
